Compound activity as filed in PubChem BioAssay.
ROC1-CUL1 inh: human ROC1-CUL1 E3 ligase inhibition | inhibition, % at 10 µM | hit rate 0.6% among 140,000 | in vitro K48 di-Ub FRET, acceptor:donor ratio, 45 min; in the data active = inhibition above about 25%
Hits are given with their value; i = inactive. Shown is part of a subset that was picked to be rich in hits.

SMILES | ROC1-CUL1 inh
O=C(Nc1sc2c(c1C(=O)O)CCCCC2)c1ccccc1 | i
CCOc1cc(/C=N/NC(=O)c2ccncc2)ccc1OCCSc1cccc2ccccc12 | i
CCc1ccc(N=C2NC(=O)/C(=C/c3cc(C)n(-c4ccncc4)c3C)S2)cc1 | i
Cc1c(C(=O)NCc2ccc3c(c2)OCO3)cnn1-c1ncc2c(n1)-c1ccccc1CCC2 | i
Cc1noc(C)c1C(=O)Nc1sc2c(c1C(N)=O)CCCCCC2 | i
Nn1c(N2CCOCC2)c(S)oc1=Nc1ccc(O)c(C(=O)O)c1 | i
Cc1ccc(CNC2CC(=O)N(Cc3cccc(F)c3)C2)o1 (stereo not drawn) | i
COc1cc(C(c2c(C)[nH][nH]c2=O)c2c(C)[nH][nH]c2=O)ccc1OC(=O)c1ccccc1F | i
COc1ccc(C2CC(c3ccccc3)=C(C#N)C(=O)C2C(=O)c2ccccc2)cc1 (stereo not drawn) | i
Cc1ccccc1CN1CCC(N2CCC(C(=O)N3CCCC(O)C3)CC2)CC1 (stereo not drawn) | i
CC(=O)c1cc(C(=O)N2CCOCC2)c(=O)[nH]c1C | i
Cc1cc(C(=O)O)ccc1-c1ccc(/C=C2\SC(=O)N(CC(=O)N3CCOCC3)C2=O)o1 | i
C#CCOc1ccc(/C=C2\SC(=Nc3ccc(C(=O)OCC)cc3)N(C)C2=O)cc1Cl | i
CC(/C=C1\SC(=S)N(c2cccc(C(=O)O)c2)C1=O)=C\c1ccccc1 | 66
Cc1cc2n(n1)C(c1c(OCc3ccccc3)ccc3ccccc13)Nc1c(C)cccc1-2 (stereo not drawn) | i
O=C(Nc1ccc(S(=O)(=O)Nc2ncccn2)cc1)c1cc(-c2ccc(Cl)s2)nc2ccccc12 | i
COC(=O)c1ccccc1NC(=O)c1nc2nc(-c3cccs3)cc(C(F)(F)F)n2n1 | i
O=c1[nH]cccc1I | 65.9
O=C1Oc2ccccc2C(=O)C1C(c1cccc(O)c1)C1C(=O)Oc2ccccc2C1=O (stereo not drawn) | i
CN=C1CC=CC=C(C(=O)/C=C/c2cccc(C#N)c2)C1=O | 49
Cc1cc(C(=O)O)ccc1-n1c(C)ccc1C | 99
Cc1ccccc1C(=O)N1CCN(c2ccc(NC(=O)c3ccccc3Br)cc2)CC1 | i
O=C(O)/C=C/c1cc(Br)ccc1OCc1ccc(F)cc1 | i
COC(=O)[C@@H]1CCCN1C(=O)Cc1ccc(N2CCC(NCc3nonc3C)CC2)cc1 | i
CC1CCN(C(=O)C(Cc2ccc(Cl)cc2)=NC(=O)c2ccccc2)CC1 | i
SMILES | ROC1-CUL1 inh
Cc1nn(C)c(C)c1-c1cnc(C2CC(=O)N(CC(C)C)C2)[nH]1 (stereo not drawn) | i
CSc1ccc(C(=O)/C=C/c2ccccc2)cc1 | i
Cc1cccc2c1OC(=O)C(C(c1ccc(Cl)cc1)C1C(=O)Oc3c(C)cccc3C1=O)C2=O (stereo not drawn) | 78
COCC(=O)Nc1cc(C(=O)N(C)Cc2ccco2)cc2ncn(CCc3ccccc3)c12 | i
COc1ccc(C(=O)Nc2ccc3nc(SCC(=O)N4CCOCC4)sc3c2)cc1 | i
CN1C(=O)C(Cc2ccc(Br)s2)=NC1=S | i
Cc1cccc(Sc2ccc(N)cn2)c1 | i
CC1CS(=O)(=O)C2CCC(Cl)CC12 (stereo not drawn) | i
Nc1c(Cl)cc2nn(-c3ccccc3)nc2c1Br | 31
CC(C)c1cc(/C=C2\OC(=O)c3ccccc32)cc(C(C)C)c1O | i
O=C1NCC(c2ccccc2)C1C(=O)N/N=C\c1cc(Cl)cc(Cl)c1O (stereo not drawn) | i
CCN1CC=C2C(C#N)C(=N)C(C#N)(C#N)C(c3ccc(SC)cc3)C2C1 (stereo not drawn) | 67.9
O=C1NN(c2ccc(F)c(Cl)c2)C(=O)/C1=C\c1ccc(F)cc1 | 77
Cc1ccc(N2NC(=O)/C(=C/c3ccc(F)cc3)C2=O)cc1C | 78
Cc1c(N=NC2C(=O)N(c3ccccc3)N=C2N)c(=O)n(-c2ccccc2)n1C (stereo not drawn) | i
C=CCN(CC=C)S(=O)(=O)c1ccc(NC(=O)Nc2cccc(Cl)c2)cc1 | i
CC(=O)n1c(Nc2ccccc2)nnc1C(N)=O | i
CC(NC(=O)c1ccncc1)c1ccc(C(C)(C)C)cc1 (stereo not drawn) | i
CC(/C=C1\SC(=S)N(CC(=O)O)C1=O)=C\c1ccccc1 | i
O=C(CCCN1C(=O)/C(=C\c2cccc(Br)c2)SC1=S)NNC(=O)c1ccccc1O | i
CCOC(=O)c1nn(-c2ccccc2C(=O)O)c(=O)c2c(N)sc(Br)c12 | 33
Cc1ccc(-c2ccc(/C=C3/SC(=S)NC3=O)o2)c(Br)c1 | 96
O=c1cc(C2CCN(Cc3cncn3Cc3ccccc3)CC2)nc[nH]1 | i
Cc1cc(Cl)ccc1OCC(=O)NC(=S)Nc1ccc(Br)c(C)n1 | i
